From the OligoGym collection come the findings set out here.
Further: reference of the scale not given here.

One assay has as its target BMPR1B. As to the kind of experiment: pooled miR-30 sensor sort-seq; sequence = guide strand. To be noted: shRNA.
Regarding TTTTACTTTTCAGATCTCGATG, the sensor-assay potency score (higher = more potent) was -0.74.

With TTGATGCACACAATCTCCCTCA, the sensor-assay potency score (higher = more potent) was -0.279. The same measure, in the same setting: for TCTGTCTCTCTGAACCAGCTGG the value was -0.359. Still for that read-out and setting: for TCTGTGATTAGGTACAACTGGG the value was 0.0109; for TTTCACCATCTGAATCTGCTTA, -0.0649; for TATTCTTCCACTATACCTCCTG, 0.554. Still for that read-out and setting: for TTGTTGACTGAGTCTTCTGGAC the value was -0.721. In the case of TCATCGTGAAACAATATCCGTC, the sensor-assay potency score (higher = more potent) was -0.268.

Turning to TAGGTCTTTATTACATTCGTTC, the sensor-assay potency score (higher = more potent) is -0.881. Same read-out and setting: for TTCACCATCTGAATCTGCTTAG the value was -0.315. Regarding TTGATCTTCTTTGATGAGGAAT, the sensor-assay potency score (higher = more potent) is -1.13. Turning to TTACATTCGTTCCTTTCTGTGC, the sensor-assay potency score (higher = more potent) is -0.864.

In turn, TTGAGTACTAAAGATTTCTGTG showed a sensor-assay potency score (higher = more potent) of 0.176. With ATTTCTGTCTCTCTGAACCAGC, the sensor-assay potency score (higher = more potent) was -0.623. Still for that read-out and setting: the figure for TATTACATTCGTTCCTTTCTGT is 0.878. On the same count and under the same terms, for TTCTGTTCAAGCTCTCGTCCAA the value was -0.142. On to TATTGTTGACTGAGTCTTCTGG, for which the sensor-assay potency score (higher = more potent) amounted to 0.00108.

Regarding TCATCCTCTTCTATCATCGTGA, the sensor-assay potency score (higher = more potent) was found to be 0.152. On the same count and under the same terms, the figure for TGATATATTTCTGTCTCTCTGA is 0.214; for TAGGTCATGATAAGGAAGCTGG it is -0.2; for TCGTGAAACAATATCCGTCTGT it is -0.0353.

The next assay deals with BOLA1. The assay is described as above. The following applies: shRNA.
Take TAGTGAGTGATTCTTCTCTTTT: the sensor-assay potency score (higher = more potent) was -0.956.

TGAGAGTTCTCTCTCCACTGGG returned a sensor-assay potency score (higher = more potent) of -0.015. The same measure, in the same setting: for TTGCGAAGCTCTAGCACCTCGG the value was -0.666; for TTGACCTGAAGCAAGTTGCTAT, -0.107.
